TDP1 inh: inhibitors of human tyrosyl-DNA phosphodiesterase TDP1; Q9NUW8; recombinant TDP1, AlphaScreen DNA substrate cleavage; 350,000 compounds, 0.28% hits; Potency, µM (series often up to 130 µM), usual class: inhibitors; also: nearly all actives have a fitted effect of over 40% in size
Target sequence (Q9NUW8 whole entry, looked up): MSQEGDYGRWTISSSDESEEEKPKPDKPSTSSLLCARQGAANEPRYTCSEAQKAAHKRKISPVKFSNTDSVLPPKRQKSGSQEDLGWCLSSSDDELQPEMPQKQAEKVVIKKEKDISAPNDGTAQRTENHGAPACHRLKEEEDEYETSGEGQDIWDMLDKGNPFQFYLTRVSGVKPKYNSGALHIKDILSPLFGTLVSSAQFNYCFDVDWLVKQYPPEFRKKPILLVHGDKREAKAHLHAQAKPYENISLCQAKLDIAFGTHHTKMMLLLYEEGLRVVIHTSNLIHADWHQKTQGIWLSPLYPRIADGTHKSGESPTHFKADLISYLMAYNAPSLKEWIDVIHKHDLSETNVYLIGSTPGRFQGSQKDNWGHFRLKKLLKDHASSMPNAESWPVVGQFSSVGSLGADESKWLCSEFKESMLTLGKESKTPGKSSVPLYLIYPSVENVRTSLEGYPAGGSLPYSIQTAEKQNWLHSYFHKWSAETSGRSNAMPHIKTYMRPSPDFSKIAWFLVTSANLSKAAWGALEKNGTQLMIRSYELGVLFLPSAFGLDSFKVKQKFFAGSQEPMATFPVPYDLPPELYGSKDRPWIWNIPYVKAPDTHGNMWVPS
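Recombinant human Tdp1 (E. coli-expressed, 1 nM final) preincubated with compounds 15 min at room temperature, then 5'-biotin/3'-phosphotyrosine-FITC DNA substrate (15 nM final) added for 5 min. AlphaScreen beads (10 ug/ml final) added 10 min; cleavage lowers signal.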
DT40 TDP1 CPT: growth inhibition of DT40 Tdp1-/-;hTDP1 cells with camptothecin (screen for TDP1 inhibitors); 420,000 compounds, 12% hits; chicken DT40 Tdp1-/-;hTDP1 cells + 20 nM CPT, ATP luminescence, 48 h; Potency, µM (series often up to 46.2 µM), hits mostly inhibitors; also: nearly all actives have a fitted effect of over 55% in size
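Cell growth measured by CellTiter-Glo luminescence after a minimum 48 h, 37 C compound exposure with 20 nM CPT in Tdp1-knockout DT40 cells stably expressing hTDP1, seeded 400/well; qHTS titration format.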
Giardia killer: kills Giardia lamblia; Giardia lamblia trophozoite viability; activity change, % at 7.66 µM, hits read low; 340,000 compounds, 0.15% hits; in the data active = activity change below about -80%; inconclusive = between about -30% and that limit;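 also: parasites exposed to compound for two days anaerobically before the ATP read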
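ATP-content bioluminescence gauges trophozoite survival. Cells (100/well) receive compound and incubate anaerobically for 48 hrs at 37 deg C; detection reagent follows for 15-30 min at room temperature.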
ELG1 repair inh: inhibitors of ELG1-dependent DNA repair in HEK293T cells; HEK293T ELG1-luciferase reporter, luminescence, 16 h; DNA damage induced by 5-fluorouridine; Potency, µM (series often up to 46.1 µM), usual class: inhibitors; 330,000 compounds, 2.3% hits; also: nearly all actives have a fitted effect of over 55% in size
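Luminescence from the luciferase reporter, measured 30 min after ONE-Glo reagent at room temperature, was the read-out. Beforehand, 2,000 cells per well were exposed for 16 hr at 37 °C to 5-fluorouridine together with compound or vehicle.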
IL1B secr inh: blocks inflammasome-driven IL-1 beta release. THP-1 LPS/ATP IL-1B secretion, AlphaLISA, 16 h; active compounds read low. activity change, % at 57.5 µM. 360,000 compounds, 4.7% hits. AID 743279; in the data active = activity change below about -50%; inconclusive = mostly about -30% to -49%
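Secreted IL-1B measured by AlphaLISA bead assay after 16 h compound exposure of THP-1 cells; compounds (final up to 57.5 uM) added 1 h before LPS (250 ng/mL) and ATP (1.25 mM) stimulation; lower signal means less secretion.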
DT40 TDP1 no CPT: qHTS for Inhibitors of human tyrosyl-DNA phosphodiesterase 1 (TDP1): qHTS in cells in absence of CPT | 420,000 compounds, 15% hits | DT40 Tdp1-/- hTDP1 cells, no CPT, ATP luminescence, 48 h | Potency, µM (series often up to 46.2 µM), hits mostly inhibitors; also: nearly all actives have a fitted effect of over 55% in size
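Readout: luminescence from CellTiter-Glo after 30 min in the dark at RT. Cells: DT40 Tdp1-/- with stable hTDP1, 400/well. Exposure: compounds alone, ≥48 hr, 37 °C.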
Numbers stand for hits; n = inactive; u = inconclusive; x = no result shown; ! = a repeat was not active; [ ] = another dose, or the depositor's remark. Compounds with a hit are over-represented: about 19% of the library has one in this group of screens. Unless noted, calls follow the shape of the dose curve; as a rule, active = well fitted curve in the direction sought with a large enough effect; inconclusive = small, poorly fitted or top-dose-only effect, or another doubt; inactive = no such curve, though single readings can be large; an effect the other way counts as inactive or inconclusive.

SMILES	TDP1 inh	DT40 TDP1 CPT	Giardia killer	ELG1 repair inh	IL1B secr inh	DT40 TDP1 no CPT
Cc1cccc(OCC(=O)N(Cc2cccs2)c2ccc(Cl)cc2)c1C	n	u	x	x	x	u
Cc1noc(C)c1-c1nc(NCc2cccs2)c2ccccc2n1	x	u	x	x	x	23µM
COc1ccc(NC2c3ccccc3C(=O)N2c2ccccn2)cc1Cl (centres undefined)	n	n	n	n	u	u
CCOC(=O)C1CCCN(C(=O)c2cccc(S(=O)(=O)N(Cc3ccccc3)c3ccccc3OC)c2)C1 (centres undefined)	x	23µM	n	n	n	16µM
COc1ccccc1-c1cc(NC=O)c2ncc(-c3ccc(F)cc3)n2c1	x	13µM	x	x	n	18µM
C/C(N)=C(/C#N)C(=O)COC(=O)c1cc(-c2ccc(Br)cc2)nc2ccccc12	n	15µM	n	u	u	9.2µM
COc1cc2oc(=O)c(CC(=O)NCc3ccc(OC)c(OC)c3)c(C)c2cc1Cl	n	n	x	x	x	u
CC(C)C[C@H]1CNC(=O)C(=O)N1C[C@@H]1CCCN1C[C@H](CC(C)C)N1C[C@H](Cc2ccccc2)N(CCc2ccccc2)C(=O)C1=O	x	u	x	x	n	u
COc1cc2c(cc1NC(=S)Nc1cccc3ccccc13)oc1ccccc12	n	n	n	n	n	u
Cc1cc(C)c2c(CN(Cc3ccccc3)Cc3ccccc3)cc(=O)oc2c1	x	23µM	x	x	n	16µM
COc1ccc(NC(=O)/C=C/c2ccc(S(=O)(=O)N3CCOCC3)cc2)cc1	n	n	n	n	n	n
O=C(O)/C=C/c1ccc(O)cc1	x	n	n	x	n	n
Cc1nccn1CCOc1ccccc1Cl	x	n	n	n	n	n
CN(C)C(=O)c1ccc(-c2cncnc2NCCN2CCOCC2)cc1	n	n	x	x	x	n
CC(=O)N[C@H](Cc1c[nH]c2ccccc12)C(N)=O	n	n	x	x	x	n
COc1cc(NC(=O)CN2c3cccc4cccc(c34)S2(=O)=O)cc(OC)c1OC	n	u	n	n	n	20.6µM
CC(C)(C)Nc1nc2nonc2nc1NC(C)(C)C	n	16µM	n	n	-68	u
CCOc1cccc(C(=O)Nc2ccc3oc(Cc4ccc(Cl)cc4)nc3c2)c1	n	u	n	18µM	n	u
Cc1cccc(NCc2ccc(O)c3ncccc23)c1C	n	u	n	n	n	15µM
Cc1ccc(S(=O)(=O)NCC(c2cccnc2)N2CCc3ccccc32)cc1 (centres undefined)	n	u	n	n	n	u
CCCCc1ccc(Nc2cc(C)nc(-n3nc(C)cc3C)n2)cc1	n	4.6µM	x	x	x	5.2µM
CCO[C@H]1OC(C(=O)NCc2nc3ccccc3[nH]2)=C[C@@H](C2CCCCC2)[C@@H]1CCCO	n	13µM	n	u	u	15µM
COc1ccc(CN2C(=O)C(CC(C)C)Nc3ncnc(N4CCN(c5ccccn5)CC4)c32)cc1 (centres undefined)	n	u	n	n	-58	u
COc1ccc(C(=O)N/N=C(\C)c2ccc(NC(=O)Cc3ccccc3)cc2)c(OC)c1	n	n	n	u	n	n
COc1ccc(CNC(=O)C2CCN(C(=O)c3ccc(-n4ccc5ccccc54)s3)CC2)cc1	n	10µM	x	x	x	13µM
SMILES	TDP1 inh	DT40 TDP1 CPT	Giardia killer	ELG1 repair inh	IL1B secr inh	DT40 TDP1 no CPT
Cn1c(=O)c2c(nc(Sc3ncccn3)n2Cc2ccc(Cl)cc2)n(C)c1=O	n	11.6µM	n	16.4µM	n	u
CCC(=O)N1CCc2cc(S(=O)(=O)Nc3ccccc3C)ccc21	x	n	n	n	n	u
Cc1ccc(S(=O)(=O)NC(=O)c2cccc(N(C)C)c2)cc1	n	n	n	n	n	n
Cc1cc(NC(=O)CSCC(=O)N(c2ccc(F)cc2)C(C(=O)NC2CCCCC2)c2ccc(O)c(O)c2)no1 (centres undefined)	n	u	n	n	-50	16µM
CC(C)(C)C(=O)/C=c1\s/c(=C\c2ccc(-c3ccc([N+](=O)[O-])cc3)o2)c(=O)n1CC(=O)NC(N)=O	n	u	n	u	n	23.1µM
CCn1c(SCC(=O)Nc2ccc3c(c2)OCO3)nc2c(c1=O)SC(C)C2 (centres undefined)	n	u	n	n	n	u
Cc1cccc(NC(=O)COC(=O)c2nn(C)c(=O)c3ccccc23)c1C	n	n	n	n	n	n
CN(C1CCCCC1)S(=O)(=O)c1ccc2c(c1)c(=O)c(C(=O)NCCc1ccc(Cl)cc1)cn2C	n	u	x	x	x	21µM
CCC(C)Nc1nc2c(c(=O)n(C)c(=O)n2C)n1Cc1ccc(F)cc1 (centres undefined)	n	18µM	n	n	n	u
N=c1oc2cc(O)ccc2cc1C(=O)Nc1ccc(Cl)cc1	x	u	n	u	-89	n
Clc1cccc(-c2cc3nc4c(c(N5CCN(c6cnccn6)CC5)n3n2)CCCC4)c1	n	23µM	n	u	n	u
CCC(c1nnnn1Cc1ccccc1)N(Cc1ccccc1)Cc1cc2cc(C)ccc2[nH]c1=O (centres undefined)	n	11.2µM	n	x	x	u
Cc1cc(C)cc(NC(=O)C2C3C=CC4(O3)C2C(=O)N(CCCN(C)C)C4C(=O)NC2CCCC(C)C2C)c1 (centres undefined)	n	n	n	n	n	n
COC(=O)c1cc(OC)c(OC)cc1NC(=O)c1cccc(OC)c1OC	n	u	n	u	n	5.8µM
O=C(NCCc1ccc(Cl)cc1)c1cnc2sc(N3CCCC3)nn2c1=O	n	6.5µM	x	x	x	4.1µM
CCOC(=O)C1=C(CS(=O)(=O)c2ccc(C)cc2)NC(=O)NC1c1cc(OC)c(OC)c(OC)c1 (centres undefined)	n	n	n	n	n	n
COc1cccc(N2CCN(c3ccc4nnc(CCC(=O)Nc5cccc(C(C)=O)c5)n4n3)CC2)c1	n	16.4µM	n	n	n	u
O=C(NCCNC1CCN(Cc2ccccc2)CC1)c1cccs1	n	x	x	n	x	x
CC(=O)Nc1ccc(/C=C/c2ccccn2)cc1	x	n	x	x	x	n
CCOc1ccc(NC(=O)NCCN2CCN(c3cccc(C)c3C)CC2)cc1	n[12.3 µM]	21µM	n	u	n	21µM
Cc1cc(C)n(-c2nnc(Nc3ccc(C)c(Cl)c3)c3ccccc23)n1	n	u	x	x	x	8.2µM
CCOC(=O)c1ccccc1NC(=O)c1sc2ccccc2c1Cl	n[12.3 µM]	n	x	x	x	n
CC(=O)N1c2ccc(S(=O)(=O)N(C)Cc3ccccc3)cc2CC1C (centres undefined)	n	n	u	u	n	21µM
CCc1ccccc1N(C)C(=O)C1CCCN(c2ncnc3c2nc2n3CCCCC2)C1 (centres undefined)	n	18µM	x	x	x	4.1µM
Cc1ccc(NC(=S)N/N=C/c2c(C)[nH]c3ccccc23)cc1	n	u	n	n	n	29.1µM
COc1ccc(CC(=O)Nc2cccc(C)n2)cc1OC	n	n	n	n	n	u
O=c1c(-c2cc(-c3ccc(F)cc3)nc3c2COc2ccc(Cl)cc2-3)coc2ccc(F)cc12	n	n	x	x	x	n
Cc1ccccc1C(OCCN(C)C)c1ccccc1 (centres undefined)	n	23.1µM!	n	n	n	u
COc1ccc(/C=C/C(=O)c2ccc(O)cc2)cc1COc1ccc(F)cc1	n	u	n	u	-98.0	u
COc1ccc(NC(=O)CN(C)C(=O)c2c(C)nn(Cc3ccc(C)cc3)c2Cl)cc1	n	n	n	n	n	u

Screening results: PubChem BioAssay, National Center for Advancing Translational Sciences (NCATS)
